Screens: PubChem, National Center for Advancing Translational Sciences (NCATS)
An excerpt weighted towards active compounds, which were near 11% of everything screened.
L3MBTL1 inh: blocks human L3MBTL1; AlphaScreen L3MBTL1–H3K9me1 peptide binding; 230,000 tested, 0.66% active; Potency, µM (doses to about 57.1 µM), for inactives: top-dose activity, negative = inhibition, actives largely listed as inhibitors; Q9Y468; further: potency means the concentration at half of the fitted maximal effect; on the % scale 0 is the no-effect control and ±100 the full control effect; nearly all actives have a fitted effect of over 60% in size
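AlphaScreen proximity signal between nickel-chelate acceptor and streptavidin donor beads (final 10 ug/mL) reports binding of 50 nM L3MBTL1 to 75 nM biotin-H3 K9me1 peptide; complex incubated with compounds 30 min at room temperature; cefsulodin titration as control.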
G9a inh: G9a (human) methyltransferase inhibition. AID 504332. Potency, µM (series often up to 102 µM), for the others: at the top dose activity, negative = inhibition, actives largely listed as inhibitors. G9a H3K9 monomethylation, AlphaScreen, 2 h. 350,000 tested, 8.8% active. Q96KQ7; further: potency means the concentration at half of the fitted maximal effect; on the % scale 0 is the no-effect control and ±100 the full control effect; nearly all actives have a fitted effect of over 75% in size
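Compounds were preincubated with 20 nM G9a for 15 min, after which biotinylated H3K9 peptide (500 nM) and SAM (20 uM) started a 2 h room-temperature reaction. Monomethylated product was quantified by antibody-based AlphaScreen chemiluminescence.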
PI5P4K alpha inh: PI5P4K alpha (human) kinase inhibition. 330,000 tested, 1.2% active. PI5P4Kalpha enzyme, ADP-Glo luminescence, 60 min; hits give low values. AID 652105. max response, %; active means max response of -50% or lower; inconclusive means between -30% and -50%; inactive means -30% or higher; further: value at the top dose of about 77 µM; on the % scale 0 is the no-effect control and ±100 the full control effect
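Enzyme plus substrate dispensed, test compounds pinned in, then ATP (5 microM final) added. After 60 min at RT, ADP-Glo reagent 1 for 45 min and reagent 2 for 30 min preceded luminescence imaging.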
HP1b chromo inh: blocks HP1-beta chromodomain binding to methylated histone tails. P83916. AlphaScreen HP1-beta / biotin-H3K9me3 peptide binding. 390,000 tested, 0.56% active. Potency, µM (series often up to 114 µM), inactives show at the top dose activity change, negative = inhibition, hits mostly inhibitors; further: potency means the concentration at half of the fitted maximal effect; nearly all actives have a fitted effect of over 70% in size
Target sequence (P83916 whole entry, looked up): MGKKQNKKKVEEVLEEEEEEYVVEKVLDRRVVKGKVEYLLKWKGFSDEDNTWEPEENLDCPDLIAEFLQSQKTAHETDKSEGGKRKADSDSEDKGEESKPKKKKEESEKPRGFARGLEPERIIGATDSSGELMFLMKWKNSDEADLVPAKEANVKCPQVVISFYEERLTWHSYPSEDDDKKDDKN
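HP1-beta protein (50 nM final) preincubated 30 min at room temperature with biotinylated H3(1-18)K9me3 peptide (50 nM) in PBS pH 7.4, 0.01% Tween-20, then compound added for 30 min. AlphaScreen streptavidin donor/nickel chelate acceptor beads (10 ug/mL final), 30 min dark, luminescence read.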
JMJD2A Tudor: blocks the human JMJD2A Tudor domain; O75164; Potency, µM (doses to about 114 µM), for the others: top-dose activity change, negative = inhibition, usual class: inhibitors; 390,000 tested, 4.4% active; AlphaScreen JMJD2A-Tudor / H3K4me3 peptide binding; further: potency means the concentration at half of the fitted maximal effect; on the % scale 0 is the no-effect control and ±100 the full control effect; nearly all actives have a fitted effect of over 50% in size
BAZ2B block: BAZ2B (human) inhibition | Potency, µM (titrated, usually from 114 µM), for inactives: at the highest dose activity change, negative = inhibition, hits mostly inhibitors | AlphaScreen BAZ2B-H3K14Ac peptide displacement | AID 504333 | 360,000 tested, 4.4% active; further: potency means the concentration at half of the fitted maximal effect; on the % scale 0 is the no-effect control and ±100 the full control effect; nearly all actives have a fitted effect of over 60% in size
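AlphaScreen luminescence quantifies BAZ2B engagement of H3K14Ac peptide; the protein and biotinylated peptide are both at 50 nM final, buffer PBS pH 7.4 with 0.01% Tween-20, all steps at room temperature.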
* marks the source's active call; other numbers are inactive results; ? = inconclusive; / = not tested or not shown; [ ] = dose if it differs, or a comment. Unless noted, the call rests on the fitted dose curve; in most records, active means well fitted inhibition curve with a large enough effect; inconclusive means small, poorly fitted or top-dose-only effect; inactive means no such curve, though single readings can be large or run the other way.

SMILES	L3MBTL1 inh	G9a inh	PI5P4K alpha inh	HP1b chromo inh	JMJD2A Tudor	BAZ2B block
Cc1ccc(S(=O)(=O)NCCc2cn3ccsc3n2)c(C)c1	/	2%[59 µM]	/	22%[57 µM]	-6%	6%
Cc1ccc(NC(=O)C(C)Sc2nc(-c3ccccc3)c(C#N)c(=O)[nH]2)c(C)c1 (stereo unspecified)	/	-4%[59 µM]	/	1%	-33%	2%
C=C(C)C(=O)Nc1cccc(C2=NOC3(C2)C[C@H](C(N)=O)N(C(=O)CC)C3)c1 (stereo partly specified)	/	?	-17	10µM*	7.9µM*	3.5µM*
Cc1ccc(-n2c(C)cc(=O)cc2C)c(C)c1	0%	3%[59 µM]	0	37%	-6%	-7%
Cc1cc(NC(=O)C(C)(C)C)cc(-c2nc3ncccc3o2)c1O	/	-24%[59 µM]	/	32%	-3%	-21%
S=c1[nH]nc(-c2ccc(Br)o2)n1Cc1ccccc1	/	?	/	2%	32µM*	-37%
CCN(CC)S(=O)(=O)c1ccc(NN=C2CCN(C)CC2)c([N+](=O)[O-])c1	?	35µM*	-3	?	?	/
Cc1ccc(C(=O)NN2C(=O)/C(=C/c3cn(C)c4ccccc34)SC2=S)cc1	27%	22%[59 µM]	-2	-15%	-19%	9%
